Bioassay records (PubChem)
Hits are enriched below; roughly 5.4% of the tested compounds scored in any of these assays.
MARV entry inh: blocks Marburg virus binding to or entry into cells. Potency, µM (top dose mostly 37.8 µM), without a hit: at the highest dose activity change, negative = inhibition, most hits filed as inhibitors. AID 540276. 300,000 compounds, 1.8% hits. Marburg virus pseudotyped entry inhibition, cell reporter; calls by dose curve; tested in HEK293 cells
Lassa entry inh: inhibitors of Lassa virus binding or cell entry | Potency, µM (titrated, usually from 37.9 µM), inactives show at the top dose activity change, negative = inhibition, usual class: inhibitors | 300,000 compounds, 1.2% hits | Lassa virus pseudotype entry inhibition, cell reporter; calls by dose curve; tested in HEK293 cells; note: nearly all actives have a fitted effect of over 50% in size
Vaccinia Venus: vaccinia inhibition (Venus reporter) | Vaccinia virus Venus reporter expression, fluorescence | Potency, µM (doses to about 36.5 µM), for inactives: at the highest dose activity change, negative = inhibition, usual class: inhibitors | 330,000 compounds, 0.46% hits | AID 720580; calls by dose curve; tested in A549 cells; note: nearly all actives have a fitted effect of over 30% in size
VACV mCherry inh: vaccinia inhibition (mCherry reporter) | AID 720579 | Potency, µM (doses to about 36.5 µM), for the others: at the highest dose activity change, negative = inhibition, most hits filed as inhibitors | 310,000 compounds, 0.63% hits | Vaccinia virus mCherry reporter infection, fluorescence; calls by dose curve; tested in A549 cells; note: nearly all actives have a fitted effect of over 35% in size
Sm TGR block: inhibitors of Schistosoma mansoni thioredoxin glutathione reductase. purified TGR, DTNB reduction, TNB absorbance 405 nm. Potency, µM (highest dose often 114 µM), inactives show top-dose activity change, negative = inhibition, usual class: inhibitors. 360,000 compounds, 3% hits. AID 485364; active = well fitted inhibition curve with a large enough effect; inconclusive = small, poorly fitted or top-dose-only effect; inactive = no such curve, though single readings can be large or run the other way; note: nearly all actives have a fitted effect of over 60% in size
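Kinetic colorimetric format: TGR-catalysed, NADPH-driven DTNB reduction monitored via TNB absorbance. Enzyme dispensed at 20 nM; compound exposure 15 min at room temperature before reaction start.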
FMDV antiviral: blocks foot and mouth disease virus; 410,000 compounds, 1.2% hits; FMDV antiviral cell-based qHTS; Potency, µM (titrated, usually from 57.9 µM), without a hit: at the highest dose activity change, negative = inhibition, hits mostly inhibitors; calls by dose curve; tested in HEK293T cells; note: read-out not given here; nearly all actives have a fitted effect of over 45% in size
* hit, by the source's call; ! = not confirmed by another sample; [ ] = dose if it differs, or a comment. % is set by controls: 0 for no effect and ±100 for the full control effect; potency is the fitted concentration of half-maximal effect.

Screening CCCNC(=O)c1ccc2snnc2c1 returned MARV entry inh 1%, Lassa entry inh -7%, Vaccinia Venus 0%, Sm TGR block -3% and FMDV antiviral -5%.
`O=C(NCC1Cc2cccc(-c3ncccn3)c2O1)C1CCCO1` (stereo not drawn) gave Vaccinia Venus -9%, VACV mCherry inh -18% and FMDV antiviral -2%.
`CCC(=NCCCN(C)C)c1c(O)n(-c2ccc(OC)cc2)c(=O)[nH]c1=O` gave MARV entry inh -14%, Lassa entry inh 1%, Sm TGR block 0% and FMDV antiviral -2%.
Screening COc1cccc(CNc2ccc3nc(-c4ccc(N)cc4)c(OC)n3n2)c1 returned Vaccinia Venus -8%, VACV mCherry inh inactive and FMDV antiviral 19%.
For CCCCCCCCCCCCCCCC(=O)OC[C@H](COP(=O)([O-])OCC[N+](C)(C)C)OC(C)=O the results were Vaccinia Venus -2%[3.33 µM], VACV mCherry inh -10%[3.33 µM] and FMDV antiviral -1%[6.7 µM].
For Cc1cc(C(=O)OCC(=O)N2CC(C)CC(C)C2)c(C)o1 (stereo not drawn) the results were MARV entry inh 7%, Lassa entry inh 13%, Vaccinia Venus 10%, VACV mCherry inh -2%, Sm TGR block 25µM* and FMDV antiviral 0%.
`Cc1c(O)ccc2c(CN3CCN(C/C=C/c4ccccc4)CC3)cc(=O)oc12` gave MARV entry inh 8.9µM*, Lassa entry inh inconclusive, Vaccinia Venus -28%, VACV mCherry inh -7%, Sm TGR block -25% and FMDV antiviral inconclusive.
O=C(Nc1ccccc1F)c1coc(=O)c(Br)c1 was read as MARV entry inh -19%[46.1 µM], Lassa entry inh -8%, Vaccinia Venus 2%, VACV mCherry inh 6%, Sm TGR block -30% and FMDV antiviral -27%.
For CC(=O)C(=Cc1ccc(Cl)cc1)C(=O)c1ccccc1 the results were Vaccinia Venus 4%, VACV mCherry inh inactive and FMDV antiviral 28µM*.
Fc1ccc(Nc2nc(Nc3ccc(F)cc3)nc(N3CCOCC3)n2)cc1 was read as MARV entry inh inconclusive, Lassa entry inh 25%[46.1 µM], Vaccinia Venus -12%, VACV mCherry inh -13%, Sm TGR block -6% and FMDV antiviral inconclusive.
`Cc1cc2oc(C(=O)Nc3cccc(-c4nc5ccccc5o4)c3)c(C)c2cc1C` gave MARV entry inh inconclusive, Lassa entry inh inconclusive, Vaccinia Venus 4%, VACV mCherry inh -5%, Sm TGR block -2% and FMDV antiviral -10%.
`CCC(C)NCC(=O)Nc1cc(S(=O)(=O)N(CC)c2ccccc2)ccc1Cl` (stereo not drawn) gave MARV entry inh 21µM*, Lassa entry inh inconclusive, Vaccinia Venus -28%, VACV mCherry inh inactive, Sm TGR block -4% and FMDV antiviral 0%.
`COc1ccc(C(=O)NCc2ccc3c(c2)CCN3C(=O)c2ccc(Cl)cc2)c(OC)c1` gave Lassa entry inh 9%[46.1 µM], Vaccinia Venus -9%, VACV mCherry inh inactive, Sm TGR block -1% and FMDV antiviral 0%.
Cc1c(NC(=O)c2cc3c(s2)-c2ccccc2OC3)cccc1[N+](=O)[O-] was read as MARV entry inh inconclusive, Lassa entry inh inconclusive, Vaccinia Venus -26%, VACV mCherry inh inconclusive, Sm TGR block 8% and FMDV antiviral 28µM*.
For CCCCc1[nH]c(=O)c(C#N)c2c1CSC(C)(C)C2 the results were MARV entry inh 16%, Lassa entry inh 7%, Sm TGR block 32µM* and FMDV antiviral 0%.
`O=C(CCCN1C(=O)/C(=C\c2ccco2)SC1=S)Nc1ccc(O)cc1C(=O)O` gave MARV entry inh -7%[46.1 µM], Lassa entry inh -9%, Vaccinia Venus 31%, VACV mCherry inh inactive, Sm TGR block 10µM* and FMDV antiviral -10%.
Cc1nc(NC(=O)CCl)sc1C(=O)N(C)C was read as Vaccinia Venus inconclusive, VACV mCherry inh inconclusive, Sm TGR block 16µM* and FMDV antiviral inconclusive.
Screening C=C(NC(=O)C(=C)NC(=O)c1csc(C2=NC3c4csc(n4)C4NC(=O)c5csc(n5)C([C@@](C)(O)C(C)O)NC(=O)C5CSC(=N5)/C(=C\C)NC(=O)C(C(C)O)NC(=O)c5csc(n5)[C@]3(CC2)NC(=O)C(C)NC(=O)C(=C)NC(=O)C(C)NC(=O)C(C(C)CC)NC2C=Cc3c(C(C)O)cc(nc3C2O)C(=O)OC4C)n1)C(N)=O (stereo partly drawn) returned Sm TGR block -23%.
O=C(NC(N1CCCC1)C(Cl)(Cl)Cl)c1ccccc1 (stereo not drawn) was read as MARV entry inh -23%, Lassa entry inh -22%, Sm TGR block 3.5µM* and FMDV antiviral 16%.
`O=C(O)c1ccccc1C(=O)N1CCN(c2ccccc2)CC1` gave MARV entry inh inconclusive, Lassa entry inh 0%, Vaccinia Venus -2%, Sm TGR block 35µM* and FMDV antiviral 0%.
CCCNC(=O)c1ccc(COc2ccc(CCC)cc2OC)o1 was read as MARV entry inh 0%[46.1 µM], Lassa entry inh 6.3µM*, Vaccinia Venus -20%, VACV mCherry inh inactive, Sm TGR block -14% and FMDV antiviral inconclusive.
CC(=NNc1nc2ccccc2s1)c1ncccn1 was read as MARV entry inh inconclusive, Lassa entry inh 1µM*, Vaccinia Venus 19%, VACV mCherry inh 1µM* and FMDV antiviral -16%.
C/C=C\c1ccccc1OCc1ccc(C(=O)O)o1 was read as MARV entry inh 11%[46.1 µM].
Screening COc1cc(Cl)cc2c1Sc1ccccc1/C2=C/CCN(C)C returned MARV entry inh inconclusive, Lassa entry inh inconclusive, Vaccinia Venus inconclusive, VACV mCherry inh -29%, Sm TGR block 18µM* and FMDV antiviral -15%.
Cc1noc(C)c1C(c1ccccc1)S(=O)(=O)c1ccccc1 (stereo not drawn) was read as MARV entry inh inconclusive, Lassa entry inh inconclusive, Vaccinia Venus -17%, VACV mCherry inh -14%, Sm TGR block -8% and FMDV antiviral 0%.
For CCc1nnc(SCc2cc(C)ccc2C)c2cc3sc(C)cc3n12 the results were Lassa entry inh -5%[46.1 µM], Vaccinia Venus -15%, VACV mCherry inh 0%, Sm TGR block 13% and FMDV antiviral -12%.
For O=C(NC1=C(Cl)CCCC1)NC1CCCCC1Cl (stereo not drawn) the results were MARV entry inh 12%[46.1 µM].
`CC(/C=C/c1ccco1)=N\NC(=O)COc1ccc(C)c(C)c1` gave MARV entry inh 0%[46.1 µM], Lassa entry inh 4%[46.1 µM], Vaccinia Venus -5%, VACV mCherry inh -7%, Sm TGR block 7.1µM* and FMDV antiviral 11%.
